# In PubChem BioAssay (NCI):
# Compounds without any hit were thinned out: in the full panel of roughly 83,000, 20% have a hit.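 In brief: 96-well plates, 48 h treatment, single concentration, percent growth endpoint.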 Unmarked numbers belong to inactive results. Activity calls are given as the source filed them. The calls were made as follows: active = growth percent below 10; inactive = the rest.
# Experiments:
# Experiment in all cases: NCI-60 one-dose screen, 48 h (100 = growth as untreated, 0 = no growth, -100 = all killed)
# Conditions in all cases: 10 µM unless noted
# T-47D breast = test system: T-47D breast
# BT-549 breast = test system: BT-549 breast
# MDA-MB-435 melanoma = test system: MDA-MB-435 melanoma
# SW-620 colon = test system: SW-620 colon
# HCT-116 colon = test system: HCT-116 colon
# HCC-2998 colon = test system: HCC-2998 colon
# KM12 colon = test system: KM12 colon
# MCF7 breast = test system: MCF7 breast
Compound,growth (T-47D breast),growth (BT-549 breast),growth (MDA-MB-435 melanoma),growth (SW-620 colon),growth (HCT-116 colon),growth (HCC-2998 colon),growth (KM12 colon),growth (MCF7 breast) [%]
CN(C)c1ccc(O)c2c1CC1CC3C(N(C)C)C(=O)C(C(N)=O)=C(O)C3(O)C(=O)C1=C2O (stereo unspecified),50.5%,29.2%,44.8%,47.8%,34.1%,49.7%,50%,
CN1CCCN(C(c2ccccc2)c2ccc(Br)cc2)CC1 (stereo unspecified),103%,63.3%,-29.3% (active),49.6%,21.4%,95.9%,63.9%,
CCOC(=O)Nc1nccs1,94.8%,101%,111%,110%,104%,118%,107%,
Nc1ccc(F)cc1F,101%,103%,107%,106%,88.5%,113%,108%,
O=S(=O)(O)c1cccnc1,106%,111%,102%,98.9%,126%,153%,101%,
O=C1NCC2CCCC1C2 (stereo unspecified),118%,98.3%,112%,120%,101%,93.1%,107%,
CCNC(=O)Oc1ccc[nH]c1=O,86.1%,110%,103%,105%,108%,106%,104%,
CCOC(=O)C(COS(C)(=O)=O)(COS(C)(=O)=O)C(=O)OCC,103%,106%,104%,110%,104%,106%,107%,
CCN(CC)c1ccc2nc3ccc(N=Nc4ccc(N(C)C)cc4)cc3[n+](-c3ccccc3)c2c1,0.779% (active),-23.3% (active),-87.3% (active),-82.5% (active),-70.3% (active),-69.7% (active),-64.3% (active),
CN1CCCN(C(c2ccccc2)c2ccc(Cl)cc2)CC1 (stereo unspecified),87.1%,94.5%,89.6%,85.9%,96.9%,98.9%,101%,
Cn1c(=O)c2[nH]c(CCCCC(=O)O)nc2n(C)c1=O,113%,106%,110%,101%,106%,111%,106%,
N=C(N)c1nn(C2OC(CO)C(O)C2O)c2nc[nH]c(=O)c12 (stereo unspecified),-14.6% (active),-14.8% (active),-49.5% (active),-4.15% (active),-80.3% (active),-22.8% (active),-49.4% (active),
O=C(c1ccccc1)c1ccc(-c2ccc(O)cc2)cc1,50.6%,52.3%,9.71% (active),45.4%,59.4%,,35.2%,23.3
Cc1cc(CO)c(O)c(CO)c1,96.4%,94.7%,106%,99.9%,98.2%,96.8%,107%,
Cc1cc2c3ccc(C)[n+](C)c3ccc2n1C,74.5%,16.8%,52%,15.1%,29.4%,22.2%,5.81% (active),
COC(=O)c1ccc([N+](=O)[O-])c(C)c1,102%,86.3%,101%,103%,95.6%,106%,99.8%,
CCOC(=O)c1ccc(NC(C)=O)o1,93.5%,104%,103%,78.7%,101%,115%,102%,
CCCCCCCCCc1ccc(OC(C)=O)cc1,108%,112%,109%,102%,110%,113%,106%,
C=C1C(=O)C2CCC1C2 (stereo unspecified),98.7%,93%,105%,101%,105%,97%,96.5%,
CC1CCC(C(C)(C)[N+](C)(C)C)CC1 (stereo unspecified),98.8%,92.6%,108%,105%,98.4%,93.7%,99.7%,
O=C(O)Cc1cccc2ccccc12,103%,107%,104%,102%,106%,95.9%,107%,
C[C@H](CCC[C@H](C)OS(=O)(=O)c1ccccc1)OS(=O)(=O)c1ccccc1,100%,125%,108%,105%,95.1%,120%,107%,
Nc1cccc2cccc(O)c12,102%,,108%,67.4%,78.8%,95.8%,128%,79.9
